# A selection follows.
# Pf growth 48h = Primary qHTS for delayed death inhibitors of the malarial parasite plastid, 48 hour incubation; actives 5.9% (n = 310,000); Potency, µM (series often up to 28.7 µM), inactives show at the top dose activity change, negative = inhibition, most hits filed as inhibitors; P. falciparum luciferase growth in erythrocytes, 48 h; further: potency means the concentration at half of the fitted maximal effect; on the % scale 0 is the no-effect control and ±100 the full control effect
#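 Read-out is firefly luciferase luminescence from an integrated reporter in P. falciparum, so falling signal marks reduced parasite growth. Infected erythrocytes were at 2% hematocrit and 0.1% parasitemia (final) in Albumax-supplemented RPMI 1640.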
# SARS PLpro yeast-1 = qHTS of Yeast-based Assay for SARS-CoV PLP. S. cerevisiae expressing SARS-CoV PLpro, growth rescue. Potency, µM (doses to about 32.9 µM), inactives show at the highest dose activity, positive = growth rescue, actives largely listed as activators. actives 0.19% (n = 330,000). AID 485353, 2010; calls by dose curve; further: potency means the concentration at half of the fitted maximal effect; 0% is about no effect; nearly all actives have a fitted effect of over 55% in size
# NS1 function inh = qHTS Assay for Inhibitors of Influenza NS1 Protein Function. Potency, µM (titrated, usually from 46.1 µM), inactives show top-dose activity, positive = more growth. actives 0.4% (n = 270,000). AID 2326, 2010; calls by dose curve; further: potency means the concentration at half of the fitted maximal effect; actives are rising curves; nearly all actives have a fitted effect of over 50% in size
#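 Growth recovery, yeast-based: influenza A NS1 expressed in S. cerevisiae causes slow growth, and suppressors are detected by OD600. The parent strain without NS1 is used as positive control.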
# Shiga inhibitor = A qHTS for Small Molecule Inhibitors of Shiga Toxin | actives 9.2% (n = 290,000) | Vero cells, Shiga toxin protein synthesis inhibition reporter | inhibition, % at 38.7 µM; in the data active means inhibition mostly above about 28%, no sharp cut-off; inactive means mostly below about 43%; further: 0% is about no effect
# CHX counter = Cycloheximide Counterscreen for Small Molecule Inhibitors of Shiga Toxin. cell reporter, cycloheximide protein synthesis inhibition counterscreen. max response, %. actives 12% (n = 300,000). AID 2314, 2010; in the data active means max response mostly above about 13%, no sharp cut-off; inactive means mostly below about 14%; further: read at 38.3 µM for the half of the compounds with a filed dose; 0% is about no effect
# Pf growth 96h = Primary qHTS for delayed death inhibitors of the malarial parasite plastid, 96 hour incubation | actives 6.9% (n = 320,000) | P. falciparum luciferase reporter growth, 96 h | Potency, µM (series often up to 28.7 µM), for the others: at the top dose activity change, negative = inhibition, actives largely listed as inhibitors; further: potency means the concentration at half of the fitted maximal effect; on the % scale 0 is the no-effect control and ±100 the full control effect
#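 Plates of compound plus infected erythrocytes (2% hematocrit, 0.05% parasitemia final) incubate 96 hours, 37 C, 5% CO2. Detection reagent added; reduced luminescence from the parasites' luciferase reporter flags inhibition.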
# SARS PLpro yeast-2 = qHTS of Yeast-based Assay for SARS-CoV PLP: Hit Validation; shares compounds with SARS PLpro yeast-1; yeast expressing SARS-CoV PLpro, growth phenotype rescue; calls only; actives 19% (n = 1,000); call rule not given here
# Starred values were filed as active, the others as inactive; i = inactive; ? = inconclusive; . = no result given; + = active, no number; [ ] = another dose, or the depositor's remark. Unless noted, the call rests on the fitted dose curve; in most records, active means well fitted inhibition curve with a large enough effect; inconclusive means small, poorly fitted or top-dose-only effect, or another doubt; inactive means no such curve, though single readings can be large or run the other way.
SMILES,Pf growth 48h,SARS PLpro yeast-1,NS1 function inh,Shiga inhibitor,CHX counter,Pf growth 96h,SARS PLpro yeast-2
O=C(O)c1ccc(NCc2ccc3c(c2)OCO3)cc1,.,?,-102%,4,12,?,i
C=C(C)CNC(=S)NNC(=O)CCn1c2ccccc2c2ccccc21,-22%,16%,-6%,-12,-3,?,.
COCCNC(=O)c1ccc(CS(=O)(=O)c2ccc(C)cc2)o1,.,?,3%,-19,-2,44%,i
CCN1CCN(C(=O)Cn2nc(C)c3sc4ccccc4c3c2=O)CC1,9%,-1%,-2%,-4,1,0%,.
CCOC(=O)C1CCN(C(=O)c2[nH]c3ccc(OC)cc3c2C)CC1,.,1%,-7%,-7,-2,8%,.
CCOC(=O)c1ccc(NC(=O)CSc2nc(N3CCOCC3)nc(N3CCOCC3)n2)cc1,-25%,-2%,17%,-11,-1,-10%,.
CC(=O)NC(c1ccc(C)cc1)c1cc(Cl)c2cccnc2c1O (stereo not drawn),?,?,-41%,-7,-2,29%,+
CC1CC(C)(C)NC(=S)N1CC(=O)N(C)Cc1ccccc1 (stereo not drawn),-20%,?,0%,-9,-3,-13%,i
O=C(Nc1ccccc1Cl)c1cccc(COc2cc(Cl)ccc2Cl)c1,.,?,0%,51*,42*,86%,i
CC(=O)NC(c1cccc([N+](=O)[O-])c1)c1ccc2cccnc2c1O (stereo not drawn),-62%,1.1µM*,-24%,2,-1,346%,i
O=C(Cn1nnc2ccccc21)c1cccc([N+](=O)[O-])c1,5%,8%,19%,6,3,?,.
Cc1sc2nc(CN(C(=O)NC3CCCCC3)C3CCCC3)[nH]c(=O)c2c1C,?,3.5µM*,-12%,-9,5,-21%,?
CN(C)CCNC(=S)Nc1cccc(Cl)c1,25%,?,26%,47,-1,-10%,i
CCN1C(=O)[C@H]2[C@H]3CN=C(SCC(=O)c4ccccc4)N3[C@@](C)(C(=O)OC)[C@H]2C1=O,.,.,.,.,.,.,i
CCOC(=O)c1c(NC(=O)CSc2nc3ccccc3s2)sc(C(C)=O)c1C,2%,2%,?,-8,1,39%,.
CCC(C)NC(=O)COC(=O)c1ccc(Cl)cc1O (stereo not drawn),-26%,0%,.,-5,8,17%,.
Cn1c(CCC(=O)Nc2cc(S(C)(=O)=O)ccc2Cl)nc2cc(S(=O)(=O)N3CCOCC3)ccc21,0%,1%,.,.,.,-4%,.
CC(=O)c1ccc(N2CCN(C(=S)Nc3ccc(Cl)c(Cl)c3)CC2)cc1,14%,1%,.,-2,7,21%,.
O=C(CCn1nc(-c2ccc(Cl)cc2)ccc1=O)N1CCN(c2ccccc2)CC1,?,-4%,8%,-3,1,-8%,.
CCNC(=S)NN(c1ccccc1)c1ccccc1,.,14µM*,2%,9,6,?,+
Cc1ccc(S(=O)(=O)CCNC(=O)Cc2ccc(Cl)cc2)cc1,-25%,0%,.,-1,-1,-7%,.
CN(CCNC(=O)CN1CCN(Cc2ccccc2Cl)C1=O)Cc1ccccc1,.,5%,-1%,-22,0,?,.
O=C(Cn1nc(Cl)nc1Cl)c1ccc2c(c1)OCCO2,13%,11µM*,-144%,-7,-2,-21%[5.75 µM],?
Cc1nnc2c3ccccc3c(-c3ccc(O)cc3)nn12,.,?,2%,-7,-3,2%,i
Oc1c(C(Nc2ccccn2)c2cccnc2)cc(Cl)c2cccnc12 (stereo not drawn),4.7µM*,2.5µM*,-55%,17,-2,90%,i
SMILES,Pf growth 48h,SARS PLpro yeast-1,NS1 function inh,Shiga inhibitor,CHX counter,Pf growth 96h,SARS PLpro yeast-2
O=C(CN1CCCN(Cc2ccc(F)cc2Cl)C1=O)NC1CCCCCCC1,?,-1%,14%,8,16,?,.
COc1cccc(C(NC(C)=O)c2ccc3cccnc3c2O)c1 (stereo not drawn),?,3.2µM*,-129%,-6,0,30%,i
CC1(C)NC(=O)N(CC(=O)OCC(=O)c2ccc(Br)s2)C1=O,.,-3%,.,.,.,.,.
COc1ccc(NC(=O)C(CC(=O)O)Cc2ccc(C)cc2)cc1 (stereo not drawn),13%,0%,5%,-10,-3,?,.
COc1ccc(NCC(=O)N/N=C2\CCCC(C)C2)cc1 (stereo not drawn),-17%,-6%,5%,4,0,22%,.
CCCOc1ccc(N2C(=O)CC(N3CCN(CCN=CC4=C(O)CC(C)(C)CC4=O)CC3)C2=O)cc1 (stereo not drawn),13%,-5%,-10%,-10,-1,-15%,.
CC(=O)Oc1ccc(-c2cccc(C(=O)OCC(=O)Nc3ccccc3Oc3ccccc3)c2)cc1,?,?,4%,-10,0,?,+
COc1cccc(C(=O)NC(=S)NCc2ccco2)c1,70%,?,1%,40*,23*,3.7µM*,+
Cc1ccc(N2CC(C(=O)OCC(=O)Nc3ccccc3C)CC2=O)cc1 (stereo not drawn),16%,?,.,.,.,-5%,?
COc1ccc(NCN2C(=O)CCC2=O)cc1,.,?,-10%,6,-2,20%,i
Nc1nc(Cl)cc(Sc2ccc3ccccc3c2)n1,1%,-10%,-4%,27,10,37%,.
CCc1ccc(NC(=S)N2CCC(NC(=O)C3CCCCC3)CC2)cc1,14%,-1%,13%,-12,-1,-24%,.
Cc1ccc(N=C2C(=S)N(c3ccc(C)cc3)C(=N)N2/N=C/c2ccc(Cl)cc2)cc1,-23%,11µM*,6%,74*,48*,?,+
CCc1ccccc1NC(=S)N(CCc1ccncc1)C(C)C,-13%,5%,.,-9,-6,-21%,.
CCOC(=O)N1CCC(NC(=O)Cn2ncc3ccccc32)CC1,.,5%,-11%,-3,-3,97%,.
C[C@]12c3[nH]c4cc(-c5ccco5)ccc4c3CCN1C(=O)[C@@H](CC(=O)NCCCn1ccnc1)C[C@@H]2C(=O)N1CCOCC1,.,?,.,.,.,.,i
O=c1cc[nH]c2c1ccc1cccnc12,2%,-1%,.,.,.,70%,.
C#CCSc1nnc(CSc2nc3ccccc3s2)n1-c1ccccc1,-17%,?,-13%,-15,11,.,?
CN(CCCC1CCCC1)C(=O)CC1C(=O)NCCN1Cc1ccc(F)cc1 (stereo not drawn),?,13%,14%,-9,-3,?,.

# High-throughput results: PubChem BioAssay, National Center for Advancing Translational Sciences (NCATS)
